Measurements published in PubChem BioAssay AID1159580 (chemical genetic matrix, 2015).
In all, about 5,500 compounds went through this assay and about 2,000 (36%) were called active. Not shown: some 18% with an inconclusive outcome. No stated cut-off is given here; in the data, active means normalized growth mostly below about 0.91 (no sharp cut-off); inconclusive means no clear call, values can overlap the other calls; inactive means mostly above about 0.92. This is one part of the list.

Test: chemical genetic growth profiling, strain panel (AID 1159580);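 further: tested at 20 µM; growth read once vehicle control cultures reached saturation at 30 °C; 1 = growth at the plate median or of vehicle wells; lower values mean less growth of the strain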
Conditions: S. cerevisiae deletion strains, growth OD
[1] = locus YAL013W, strain DEP1, hits give low values
[2] = locus YBR229C, strain ROT2, hits give low values
[3] = locus YDL101C, strain DUN1, hits give low values
[4] = locus YDR150W, strain NUM1, hits give low values
[5] = locus YEL061C, strain CIN8, hits give low values
[6] = locus YGR078C, strain PAC10, hits give low values
[7] = locus YGR229C, strain SMI1, hits give low values
[8] = locus YHR030C, strain SLT2, hits give low values
[9] = locus YHR087W, strain rtc3, hits give low values
[10] = locus YJR043C, strain POL32, hits give low values
[11] = locus YJR075W, strain HOC1, hits give low values
[12] = locus YLR039C, strain RIC1, hits give low values
[13] = locus YLR058C, strain SHM2 (second series), hits give low values
[14] = locus YLR085C, strain ARP6, hits give low values
[15] = locus YLR262C, strain YPT6, hits give low values
[16] = locus YML094W, strain GIM5, hits give low values
[17] = locus YMR219W, strain ESC1, hits give low values
[18] = locus YMR263W, strain SAP30, hits give low values
[19] = locus YMR307W, strain GAS1, hits give low values
[20] = locus YNL153C, strain GIM3, hits give low values
[21] = locus YNL298W, strain CLA4 (second series), hits give low values
[22] = locus YNL322C, strain KRE1, hits give low values
[23] = locus YNR030W, strain Alg12, hits give low values
[24] = locus YOL006C, strain TOP1, hits give low values
[25] = locus YPL055C, strain LGE1, hits give low values
[26] = locus YPL241C, strain CIN2, hits give low values
[27] = locus YPR135W, strain CTF4, hits give low values
[28] = locus YJL187C, strain SWE1, hits give low values

Measured: normalized growth

Brc1ccc(-c2ccn[nH]2)s1
inactive: [1] 0.978 | [2] 0.966 | [3] 0.971 | [4] 1.02 | [5] 0.938 | [6] 0.973 | [7] 0.955 | [8] 0.938 | [9] 0.993 | [10] 1 | [11] 0.971 | locus YKL190W, strain CNB1, hits give low values 0.949 | [13] 0.963 | [16] 0.886 | [17] 0.968 | [18] 1.02 | [19] 0.953 | locus YNL128W, strain TEP1, hits give low values 0.94 | [21] 0.936 | [22] 0.97 | [23] 0.939 | [25] 1.07 | [27] 0.789
active: [12] 0.703 | [14] 0.721 | [15] 0.67 | [20] 0.906 | [24] 0.715 | [26] 0.525

CN(C)C=Nc1nnc(SCc2ccc(C(=O)Oc3ccc(F)cc3F)cc2)s1
inactive: [1] 0.989 | [2] 1.05 | [3] 1.02 | [4] 0.939 | [5] 1.01 | [6] 1.01 | [7] 1.01 | [8] 0.931 | [9] 1.02 | [28] 1.01 | [10] 0.949 | [11] 1.03 | [12] 1.08 | [13] 1.01 | [14] 0.919 | [15] 1.04 | [16] 0.973 | [17] 1.01 | [18] 0.924 | [19] 0.915 | [20] 1.02 | [21] 1 | [22] 1.03 | [23] 0.989 | [24] 1.07 | [25] 0.855 | [26] 0.996 | [27] 0.926

CN(C)C=Nc1nnc(Sc2nc3c(Cl)cc(Cl)cc3s2)s1
inactive: locus YAR019C, strain CDC15, hits give low values 0.959 | locus YBL105C, strain PKC1, hits give low values 0.969 | locus YBR135W, strain CKS1, hits give low values 0.973 | locus YBR136W, strain MEC1, hits give low values 0.968 | locus YBR160W, strain CDC28, hits give low values 0.977 | locus YDL017W, strain CDC7, hits give low values 0.976 | locus YDL028C, strain MPS1, hits give low values 0.975 | [3] 0.972 | locus YDL108W, strain KIN28, hits give low values 0.976 | locus YDL132W, strain cdc53, hits give low values 0.964 | locus YDL214C, strain PRR2, hits give low values 0.97 | locus YDR052C, strain DBF4, hits give low values 0.972 | locus YDR054C, strain cdc34, hits give low values 0.954 | locus YDR226W, strain ADK1, hits give low values 0.961 | locus YDR477W, strain SNF1, hits give low values 0.944 | locus YER123W, strain YCK3, hits give low values 0.953 | locus YER133W, strain GLC7, hits give low values 0.925 | locus YFL009W, strain cdc4, hits give low values 0.963 | locus YFL029C, strain CAK1, hits give low values 0.959 | locus YFR003C, strain YPI1, hits give low values 0.973 | locus YFR019W, strain FAB1, hits give low values 0.975 | locus YFR028C, strain CDC14, hits give low values 0.969 | locus YGR040W, strain KSS1, hits give low values 0.943 | locus YGR052W, strain FMP48, hits give low values 1 | locus YGR092W, strain DBF2, hits give low values 0.929 | [8] 1.11 | locus YHR079C, strain IRE1, hits give low values 0.946 | locus YHR082C, strain KSP1, hits give low values 1.07 | locus YHR205W, strain SCH9, hits give low values 1.01 | locus YIL147C, strain SLN1, hits give low values 0.964 | locus YJL095W, strain BCK1, hits give low values 0.937 | locus YJL128C, strain PBS2, hits give low values 0.944 | locus YJL157C, strain FAR1, hits give low values 0.941 | locus YJR016C, strain ILV3, hits give low values 0.967 | locus YJR066W, strain TOR1 (second series), hits give low values 0.924 | locus YJR066W, strain TOR1, hits give low values 1.01 | locus YKL048C, strain ELM1, hits give low values 1.01 | locus YKL067W, strain YNK1, hits give low values 0.958 | locus YKL101W, strain HSL1, hits give low values 1.01 | locus YKL193C, strain SDS22, hits give low values 0.968 | locus YKL203C, strain TOR2, hits give low values 0.96 | locus YLR113W, strain HOG1, hits give low values 0.964 | locus YLR133W, strain CKI1, hits give low values 0.968 | locus YLR403W, strain SFP1, hits give low values 0.924 | locus YML070W, strain DAK1, hits give low values 0.98 | locus YMR001C, strain CDC5, hits give low values 0.969 | locus YMR205C, strain PFK2 (second series), hits give low values 0.99 | locus YMR277W, strain FCP1, hits give low values 0.962 | locus YNL006W, strain LST8, hits give low values 0.969 | locus YNL020C, strain ARK1, hits give low values 0.966 | locus YNL161W, strain CBK1, hits give low values 0.967 | locus YNL183C, strain NPR1, hits give low values 0.995 | locus YNL207W, strain RIO2, hits give low values 0.959 | locus YNL222W, strain SSU72, hits give low values 0.97 | locus YNL307C, strain MCK1 (second series), hits give low values 0.979 | locus YOL078W, strain AVO1, hits give low values 0.973 | locus YOL136C, strain PFK27, hits give low values 0.984 | locus YOR061W, strain CKA2, hits give low values 0.944 | locus YOR119C, strain RIO1, hits give low values 1 | locus YOR231W, strain MKK1, hits give low values 0.954 | locus YOR329C, strain SCD5, hits give low values 0.968 | locus YPL031C, strain PHO85, hits give low values 0.9 | locus YPL153C, strain RAD53, hits give low values 0.913 | locus YPL204W, strain HRR25, hits give low values 0.903 | locus YPL209C, strain IPL1, hits give low values 0.975 | locus YPL256C, strain CLN2, hits give low values 1.1 | locus YPR025C, strain CCL1, hits give low values 0.971 | locus YPR106W, strain ISR1, hits give low values 0.98 | locus YPR111W, strain DBF20, hits give low values 0.957 | strain NNK1, hits give low values 0.974 | strain TSCII, hits give low values 0.957

CN(C)C=Nc1nnc(Sc2nc3cc(Cl)ccc3s2)s1
active: [8] 0.631 | [12] 0.757 | [14] 0.707 | [17] 0.932 | [24] 0.71 | [25] 0.796 | [26] 0.848
inactive: [1] 0.939 | [2] 0.958 | [3] 0.977 | [4] 0.968 | [5] 0.93 | [6] 0.983 | [9] 0.914 | [28] 0.938 | [10] 0.966 | [11] 0.974 | [13] 0.969 | [15] 0.826 | [16] 0.909 | [18] 0.957 | [20] 0.962 | [21] 0.887 | [22] 0.987 | [23] 0.93 | [27] 0.698

C[C@H](O)C(=O)C1=Nc2c(nc(N)[nH]c2=O)NC1
inactive: [1] 0.952 | locus YAL040C, strain CLN3, hits give low values 0.966 | locus YCL061C, strain MRC1 (second series), hits give low values 0.983 | locus YDR363W, strain ESC2, hits give low values 0.952 | locus YER002W, strain NOP16, hits give low values 1.04 | [6] 0.998 | [11] 0.98 | [18] 0.983 | [19] 0.983 | locus YNL175C, strain NOP13, hits give low values 1.01 | locus YNL197C, strain WHI3, hits give low values 1.01 | locus YNL224C, strain SQS1, hits give low values 0.997 | [22] 0.955 | locus YOR083W, strain WHI5 (second series), hits give low values 0.996 | [25] 0.971
